Experimental data from PubChem BioAssay (NCATS).
Records with an inconclusive call do not appear. Unmarked numbers belong to inactive results. Calls follow the shape of the dose curve; as a rule, active = well fitted cell-killing curve with a large enough effect; inconclusive = small, poorly fitted or top-dose-only effect; inactive = flat fitted curve, though single readings scatter.

Assay: UWB1.289 Cancer Cell Toxicity qHTS against the NCATS CANVASS Library (AID 1347347); also: nearly all actives have a fitted effect of over 60% in size
Conditions: UWB1.289 viability, CellTiter-Glo luminescence, 72 h; series mostly up to 38.3 µM; activity change, negative = cytotoxicity: at the top concentration
Outline: (§1)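 ATP content after 72 h treatment, detected by CellTiter-Glo luminescence (15min room-temperature development), reflects cell viability. Wells contained 1000 cells and received compounds at 11 concentrations.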
% is scaled to controls: 0 for no effect and ±100 for the full control effect.

Compound | activity change, negative = cytotoxicity [%]
CC(=O)O[C@H]1C[C@@]2(C)[C@@H](CC[C@H]3[C@@]4(C)C=CC(=O)[C@@H](C)[C@@H]4[C@H](OC(C)=O)C(=O)[C@@]32C)/C1=C(\CCC=C(C)C)C(=O)O | -9.11
CC(C)c1ccc2c(c1)CCC1[C@](C)(C(=O)O)CCC[C@]21C (some centres not stated) | 1.19
C/C(=C\CC/C(C)=C/CC[C@]1(C)CCc2cc(O)cc(C)c2O1)CC/C=C(\C)C(=O)O | -20.4

Assay: OV-SAHO Cancer Cell Toxicity qHTS against the NCATS CANVASS Library (AID 1347348); also: nearly all actives have a fitted effect of over 55% in size
Conditions: OV-SAHO viability, CellTiter-Glo luminescence, 72 h; series mostly up to 38.3 µM; activity change, negative = cytotoxicity: at the top concentration
Outline: as §1

Compound | activity change, negative = cytotoxicity
CC(=O)O[C@H]1C[C@@]2(C)[C@@H](CC[C@H]3[C@@]4(C)C=CC(=O)[C@@H](C)[C@@H]4[C@H](OC(C)=O)C(=O)[C@@]32C)/C1=C(\CCC=C(C)C)C(=O)O | -11.1%
O=C(/C=C/C=C/c1ccc2c(c1)OCO2)N1CCCCC1 | -20.6% [at 76 µM]
CC(C)c1ccc2c(c1)CCC1[C@](C)(C(=O)O)CCC[C@]21C (some centres not stated) | -0.0412%
C/C(=C\CC/C(C)=C/CC[C@]1(C)CCc2cc(O)cc(C)c2O1)CC/C=C(\C)C(=O)O | -0.254%
